# From PubChem BioAssay
# PTAP TSG101 blk = qHTS Assay for Iinhibitors of HIV-1 Budding by Blocking the Interaction of PTAP/TSG101 | Tumor susceptibility gene 101 protein (Homo sapiens), Q99816 | Fluorescence polarization, FITC-PTAP peptide / Tsg101 binding | Potency, µM (highest dose often 115 µM), inactives show top-dose activity change, negative = inhibition, actives largely listed as inhibitors | 340,000 tested, under 10 active; active = well fitted inhibition curve with a large enough effect in the main read-out, with a control signal flat, not every such curve was filed as active; inconclusive = small, poorly fitted or top-dose-only effect, or effect the other way, or a change in a side signal; inactive = no such curve, though single readings can be large or run the other way; note: % of control where 0% means no effect
# Target sequence (Q99816 whole entry, looked up): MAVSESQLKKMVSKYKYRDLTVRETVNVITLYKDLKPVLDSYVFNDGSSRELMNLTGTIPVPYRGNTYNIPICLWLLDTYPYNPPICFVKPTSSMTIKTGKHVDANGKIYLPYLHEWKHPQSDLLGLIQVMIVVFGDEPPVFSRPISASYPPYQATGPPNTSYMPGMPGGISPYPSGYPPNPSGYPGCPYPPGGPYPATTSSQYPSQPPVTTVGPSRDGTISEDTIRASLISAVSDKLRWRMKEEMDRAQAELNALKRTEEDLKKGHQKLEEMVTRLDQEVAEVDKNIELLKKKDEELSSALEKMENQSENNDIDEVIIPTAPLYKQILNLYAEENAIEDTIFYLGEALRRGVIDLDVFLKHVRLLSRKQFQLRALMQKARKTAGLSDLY
#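 Fluorescence polarization binding of Tsg101 binding domain (10 uM final) to FITC-labeled PTAP peptide (50 nM final) in HEPES pH 7.5 buffer with NaCl, Tween 20, EDTA, TCEP. Compounds added before peptide; binding 20 min at RT.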
# SW480 rereplic = A quantitative high throughput screen for small molecules that induce DNA re-replication in SW480 colon adenocarcinoma cells. SW480 DNA re-replication, Hoechst DNA content imaging, 48 h. Potency, µM (doses to about 46.1 µM), for inactives: at the top dose re-replication activation, most hits filed as activators. 340,000 tested, 1.8% active. AID 624297, 2012; note: % of control where 0% means no effect; nearly all actives have a fitted effect of over 55% in size
#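 Compounds, transferred as 23 nL by pin tool, were incubated with cells for 48 hr; DNA content per nucleus was then quantified by Hoechst staining and fluorescence plate imaging.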
# KB-3-1 cytotox = qHTS assay for MDR1-selective chemotherapeutics: Primary screen using the parental adenocarcinoma cell KB-3-1 | KB-3-1 viability, CellTiter-Glo ATP luminescence, 72 h | Potency, µM (titrated, usually from 46.1 µM), actives largely listed as cytotoxic | 400,000 tested, 1.4% active; note: % is set by controls: 0 for no effect and ±100 for the full control effect; nearly all actives have a fitted effect of over 60% in size
#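 Parental KB-3-1 adenocarcinoma cells in phenol-red-free DMEM with 10% FBS were pin-treated with compounds at several concentrations, incubated 72 h at 37 °C, and viability read by CellTiter-Glo luminescence; concentration-effect curves were fitted after normalization.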
# KB-V1 cytotox = qHTS assay for MDR1-selective chemotherapeutics: Primary screen using the drug-selected MDR subline cells KB-V1. Potency, µM (series often up to 46.1 µM), hits mostly cytotoxic. AID 1347076, 2019. KB-V1 MDR cells viability, CellTiter-Glo, 72 h. 400,000 tested, 3.4% active; note: % is set by controls: 0 for no effect and ±100 for the full control effect; nearly all actives have a fitted effect of over 60% in size
#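 Following 72 h at 37 degrees C with compound, KB-V1 cell viability was read by CellTiter-Glo luminescence, medium being phenol-red-free DMEM plus 10% FBS; concentration-response parameters came from normalized, curve-fitted qHTS data.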
# PINK1 modulator = A Quantitative High throughput Screen to Identify Chemical Modulators of PINK1 Expression; 410,000 tested, 0.2% active; Potency, µM (top dose mostly 76.6 µM), inactives show top-dose activation (PINK1 increase), actives largely listed as activators; PINK1 immunofluorescence, high-content cytometry, 24 h; active = well fitted activation curve with a large enough effect; inconclusive = small, poorly fitted or top-dose-only effect; cell line not stated here; note: % of control where 0% means no effect; nearly all actives have a fitted effect of over 65% in size
#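 Readout is PINK1 immunofluorescence, quantified alongside mitochondrial, cell and nuclear markers by laser-scanning microplate cytometry. Cells from a stable line were exposed to compound titrations (5 concentrations) for 24 hours, with CCCP controls.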
# MCF10A rereplic = A quantitative high throughput screen for small molecules that induce DNA re-replication in MCF 10a normal breast cells; Potency, µM (series often up to 46.1 µM), without a hit: top-dose activity, positive = re-replication, hits mostly activators; 350,000 tested, 2.9% active; MCF 10A DNA re-replication, Hoechst nuclear intensity, 48 h; note: % of control where 0% means no effect; nearly all actives have a fitted effect of over 50% in size
# The depositor's hits bear a star; i = inactive; u = inconclusive; x = not tested or not shown; [ ] = remark or other dose. Sampled rows, rich in hits. Any-hit rate of the full collection: about 6.8%. Unless noted, calls come from the whole dose curve; as a rule, active = well fitted curve in the direction sought with a large enough effect; inconclusive = small, poorly fitted or top-dose-only effect, or another doubt; inactive = no such curve, though single readings can be large; an effect the other way counts as inactive or inconclusive. Potency is the fitted concentration of half-maximal effect.
SMILES,PTAP TSG101 blk,SW480 rereplic,KB-3-1 cytotox,KB-V1 cytotox,PINK1 modulator,MCF10A rereplic
Cc1nn(-c2ccccc2)c2c1C(=O)N(c1ccccc1)C(=O)C(C)(C)C2,-1.0%,-3.8%,i,i,1.7%,10.5%
O=Cc1c(Sc2ccccc2)nc2ccccn2c1=O,-6.2%,17.5%,14.6µM*,u,0.4%,u
Cc1ccc(C)c(NC(=S)NC(NC(=O)/C=C/c2ccccc2)C(Cl)(Cl)Cl)c1 (centres undefined),-5.7%,u,u,u,12.4%,2.91µM*
COc1ccc(CN2CCOc3ccc(C(O)c4cccnc4)cc3C2)c(F)c1 (centres undefined),x,x,x,x,-1.0%,x
Cc1nc(C)c(CC(=O)N2CCOc3ccc(CN4CCOCC4)cc3C2)s1,x,x,x,x,-0.5%,x
O=C1C=CC2C(c3ccc4c(c3)OCO4)CC1N2Cc1ccccc1 (centres undefined),0.9%,3.6%,9.2µM*,u,-0.6%,u
COc1ccc(C2CC(c3ccccc3)=NN2C(=O)c2ccc(F)cc2)cc1 (centres undefined),-6.0%,6.2%,i,i,3.1%,14.9%
CN(C)c1cccc2c1C(=O)c1ccccc1C2=O,3.8%,-16.6%,i,u,2.2%,-1.6%
O=C(Nc1ccc2nc(-c3ccc(Br)o3)[nH]c2c1)c1cccs1,-3.6%,2.6%,u,8.2µM*,-0.1%,18.6%
CCOC(CNC(=O)c1ccc2c(c1)nc(C)n2-c1cccc(F)c1)OCC,x,-2.4%,i,20.6µM*,-1.4%[38.3 µM],-4.8%
Cc1ccc(-c2nc3cc(C)c(Br)c(C)n3c2CC2CCCCC2)cc1,x,x,u,i,8.8%,x
O=[N+]([O-])c1ccc(NNC(=S)Nc2ccccc2)cc1,-0.8%,-3.8%[9.22 µM],u,u,14.1µM*,28.7%
CN(C)/C(CN1CCOCC1)=C1\N=C(c2ccccc2)OC1=O,x,-7.1%,i,16.4µM*,1.1%[38.3 µM],-4.4%
C=C1C(=O)O[C@H]2[C@H]1[C@@H](O)CC(=C)[C@@H]1CC(=O)[C@@H](C)[C@H]21,-8.2%,4.61µM*,i,i,4.1%,11.6µM*
COc1cc(OC)c(NS(=O)(=O)c2c(C)nc3sc(C)cn3c2=O)cc1Cl,x,x,i,i,0.0%,x
CCOC(=O)c1ccccc1NC(=O)c1c(-c2ccccc2)noc1C,x,x,u,u,6.5%,x
CCOc1ccc(N=C2SCCCN2C(=O)c2c(CC)noc2C)cc1,1.3%,-3.7%,x,x,2.8%,2.6%
CCCC(c1nnnn1Cc1ccco1)N1CCN(c2cc(Cl)ccc2C)CC1 (centres undefined),-4.7%,1.7%,u,u,5.6%,25.1µM*
CCn1c(N2CCN(S(=O)(=O)c3ccc(Cl)cc3)CC2)nc2ccccc21,0.2%,-1.2%,u,8.2µM*,3.0%,-0.7%
O=C1CCc2cc(S(=O)(=O)Nc3cccc(Br)c3)ccc2N1,x,x,i,i,x,x
O=P(Cc1ccccc1)(c1ccccc1)c1ccccc1,-2.6%,-5.3%,i,u,-1.4%,-1.4%
COc1ccccc1C1CN(c2ccccc2)N=C1c1cccs1 (centres undefined),0.5%,18.7%,i,i,8.3%[38.3 µM],8.9%
O=C(c1ccc(Cl)cc1)c1oc2ccccc2c1CS(=O)c1ccccc1 (centres undefined),0.0%,17.5%,i,5.17µM*,-2.3%[38.3 µM],u
CC1(C)Cc2cccc(OCC(=O)Nc3ccccc3N3CCOCC3)c2O1,-0.3%,10.4%,i,3.66µM*,4.6%,u
COc1ccc(NC(=O)c2nc[nH]c2C(=O)Nc2ccccc2C)cc1,-1.4%,18.4µM*,5.8µM*,u,10.9%,u
SMILES,PTAP TSG101 blk,SW480 rereplic,KB-3-1 cytotox,KB-V1 cytotox,PINK1 modulator,MCF10A rereplic
CC(C)C[C@H](NC(=O)OC(C)(C)C)c1nnc(SCc2ccccc2)o1,-11.7%,2.59µM*,i,u,-1.1%,430.3%[0.0737 µM]
CCCCc1ccc(NC(=O)CSC2=C(C#N)C(c3ccco3)C3=C(CCCC3=O)N2)cc1 (centres undefined),1.4%,20.6µM*,u,i,u,3.98µM*
CCOC(=O)c1ccc(NC(=O)CCc2nc(-c3cccc(C)c3)no2)cc1,-6.1%,12.4%,u,20.6µM*,7.0%,u
Cc1nc(Cc2nnc(SC(C)C(=O)N3c4ccccc4NC(=O)C3(C)C)o2)cs1 (centres undefined),0.9%,1.8%,i,i,1.8%,-0.4%
Cc1c(C(=O)NCc2ccc3c(c2)OCO3)sc(=O)n1Cc1ccc(S(=O)(=O)N(C)C)cc1,x,x,u,2.91µM*,0.4%,x
O=C(c1ccco1)N1CCN(C(=O)N2c3ccccc3Sc3ccccc32)CC1,-8.1%,1.0%,0.517µM*,0.651µM*,x,12.9%
Cc1c(C(=O)NCc2cccs2)sc(=O)n1Cc1ccc(S(=O)(=O)N(C)C)cc1,x,x,u,u,0.0%,x
Cc1cccc(C(=O)N2CCOc3ccc(CN(C)Cc4cc(C5CC5)n[nH]4)cc3C2)n1,x,x,x,x,-0.7%,x
COc1ccc(-c2ccc([C@H]3[C@H]4C=CC[C@@H](C)[C@@H]4C(=O)N3Cc3ccccc3)c(F)c2)cc1,-8.4%,u,i,i,2.3%,13µM*
C[C@H](Cc1ccccc1)Nc1ncnc2c1ncn2[C@@H]1O[C@H](CO)[C@@H](O)[C@H]1O,0.8%,6.1%,i,i,0.6%,0.7%
COc1ccc2c(c1)[C@H]1[C@H](CO2)[C@H](c2ccccc2)[C@]2(C)C(=O)Nc3cc(Cl)ccc3C(=O)N12,1.3%,u,i,i,2.6%,16.4µM*
CC(Oc1ccccc1F)C(=O)Nc1ccc(-c2nc3ccccc3s2)cc1 (centres undefined),x,x,i,i,4.3%,x
CCCn1nc([N+](=O)[O-])c(C(C#N)c2nc3ccccc3o2)c(Cl)c1=O (centres undefined),-4.4%,-2.1%,i,i,u,u
COc1ccc(NC(=O)c2cc(-c3ccccc3)on2)cc1,0.2%,-3.1%,i,i,1.1%,1.2%
Cc1ccc(-c2csc(N(CCc3ccccc3)C(=O)COc3ccccc3)n2)cc1,-6.5%,0.4%,i,i,10.9%,u
COc1cccc(N(CC(=O)NCCSc2ccc(Cl)cc2)S(C)(=O)=O)c1,-4.2%,5.0%,i,16.4µM*,-1.8%,-0.9%
CCOc1ccc(S(=O)(=O)/N=C(/Nc2ccc(C)c(S(=O)(=O)N3CCOCC3)c2)c2ccccc2)cc1,-2.7%,0.9%,i,9.2µM*,3.2%,4.9%
OC[C@@H]1[C@@H](c2ccc(F)cc2)C(c2ccccc2)=NN1c1ccccc1,-9.7%,18.4µM*,i,u,-1.5%,u
